# Data as given in PubChem BioAssay AID504329 (Southern Research Specialized Biocontainment Screening …, 2011).
# “And” between values parts separate entries of the source, which are not always exact repeats. Equal values may be shown once. Out of some 340,000 compounds screened, about 1,000 (0.29%) were called active. Rule as the data show it: inconclusive = inhibition above about 27% without an active follow-up result; inactive = below that. Only a sample is shown. Measured potencies and affinities stand elsewhere.
# Assay: NS1A inhibition, H1N1 influenza, cell based functional assay (AID 504329)
# Details: percent inhibition, at 12.5 µM, stronger effect = higher value
row,SMILES,inhibition
1,CSc1cccc(NC(=O)CN(C)S(=O)(=O)c2ccc(C)cc2)c1,-2.41% (inactive)
2,CCOc1ccc(NS(=O)(=O)c2ccc(C(=O)NCC(C)(C)N3CCOCC3)cc2)cc1,-14.4% (inactive)
3,S=C(NCc1ccccc1)NCc1ccccn1,1.05% (inactive)
4,O=C(CCCC(=O)N/N=C\c1ccccn1)N/N=C\c1ccccn1,-2.81% (inactive)
5,O=C(Cc1ccccc1)N/N=C/c1ccccn1,-2.81% (inactive)
6,Cc1ccc(NC(=S)NCc2ccccn2)cc1,-14.7% (inactive)
7,Cc1ccc2c(c1)oc(=O)n2CC(=O)c1ccccc1,-20.6% (inactive)
8,CCOC(=O)CC1CCCCN1C(=O)c1ccc2nc(CCOC)oc2c1 (stereo not given),1.79% (inactive)
9,CCN1CCN(Cc2nc3cc(NC(=O)COc4ccc([N+](=O)[O-])cc4)ccc3n2C)CC1,0.32% (inactive)
10,CC(=O)c1ccc(N(CC(=O)NCC2CCCO2)C(=O)CCC(=O)Nc2cc(C)on2)cc1 (stereo not given),-8.06% (inactive)
11,Cc1cccn2c(=O)c(C(=O)NC3CCCCC3)c(O)nc12,5.08% (inactive)
12,CCOC(=O)C1CCCN(C(=O)/C=C/c2ccc(Cl)cc2)C1 (stereo not given),-12.8% (inactive)
13,O=C(O)C1C2C=CC(C2)C1C(=O)Nc1ccc(Cl)c(Cl)c1 (stereo not given),1.34% (inactive)
14,NC(=S)N/N=C/c1cccc(/C=N/NC(N)=S)c1,-0.05% (inactive)
15,COC(=O)c1cccc(/C=N/NC(N)=S)c1O,-14.3% (inactive)
16,Oc1ccccc1C=NNC(=S)NN=Cc1ccccc1O,16.5% (inactive)
17,NC(=S)N/N=C/c1ccccc1,-0.87% (inactive)
18,Cc1ccc(NC(=O)c2cc(S(=O)(=O)N3CCCC3)cn2C)cc1,2.93% (inactive)
19,COc1cccc(S(=O)(=O)Nc2ccc(C(=O)N3CCN(C(=O)c4ccco4)CC3)cc2)c1,5.1% (inactive)
20,COC(=O)C=CC(=NNc1ccccc1)c1ccccc1,3.06% (inactive)
21,Cc1nn(Cc2ccc(Cl)cc2)c(C)c1NC(=O)CCCn1nc(C)c([N+](=O)[O-])c1C,10.9% (inactive)
22,Oc1c(Br)cc(Br)c2cccnc12,-9.24% (inactive)
23,O=C(O)c1ccc2cccnc2c1O,-0.15% (inactive)
24,O=C(c1ccc(Cl)cc1)C1CCCN(Cc2cccc3cccnc23)C1 (stereo not given),-0.71% (inactive)

row,SMILES,inhibition
1,Oc1c(CN2CCN(c3ccccc3)CC2)cc(Br)c2cccnc12,14.4% (inactive)
2,CC(C(=O)NC1CCCCCC1)N(c1ccccc1)S(C)(=O)=O (stereo not given),7.2% (inactive)
3,CC1(C)Cc2cccc(Oc3ccc(S(=O)(=O)N4CCCC4)cn3)c2O1,6.74% (inactive)
4,CC(C)(CNC(=O)C1CCCN1C(=O)c1cccs1)N1CCOCC1 (stereo not given),-1% (inactive)
5,O=C(c1cc(-c2ccc(Cl)cc2)n[nH]1)N1CCc2ccccc2C1,-1.28% (inactive)
6,COc1ccccc1C(=O)NC(=O)COC(=O)c1cnc(C)cn1,1.58% (inactive)
7,CCc1cccc(CC)c1NC(=S)NCCc1ccc(O)c(O)c1,9.59% (inactive)
8,CCN1/C(=C/c2ccc3cc(C)ccc3[n+]2CC)Sc2ccccc21,21% (inactive)
9,CCN1/C(=C/c2ccc3cc(C)ccc3[n+]2CC)Sc2ccc3sccc3c21,-14% (inactive)
10,CCN1/C(=C\c2ccc3cc(C)ccc3[n+]2CC)Sc2cc(C)c(C)cc21,25.6% (inactive)
11,CCN1/C(=C/c2ccc3ccccc3[n+]2CCCS(=O)(=O)[O-])C=Cc2cc(C)ccc21,19.6% (inactive)
12,CCN1/C(=C/c2ccc3cc(C)ccc3[n+]2CC)Sc2cc(C)c(C)cc21,28.7% (inactive)
13,CCN1C(=C(C#N)C#N)C=Cc2ccccc21,-6.42% (inactive)
14,CC(=O)N(C)C(c1ccc(N(C)C)cc1)c1nnnn1-c1c(C)cccc1C (stereo not given),3.51% (inactive)
15,CCCC(=O)Nc1nnc(S(=O)(=O)N(CC(C)C)c2ccccc2)s1,-2.29% (inactive)
16,CCN(CC)C(=O)[C@H]1C[C@H](CC(=O)NCCc2ccccn2)C(=O)N2CCc3c([nH]c4ccc(Cl)cc34)[C@]12C,15.9% (inactive)
17,O=C(CCC1CCCN(c2ncccn2)C1)NCc1ccccc1F (stereo not given),-9.11% (inactive)
18,O=C1OCc2cc(NC(=O)C34CC5CC(CC(C5)C3)C4)ccc21,1.32% (inactive)
19,O=C(O)c1cccc2c1-c1ccc(Cl)cc1C2=O,-19.9% (inactive)
20,Nc1ccc2c(c1)C(=O)c1ccc(Cl)cc1-2,-15.2% (inactive)
21,C[C@@H]1Cc2c(O)c(O)cc(O)c2C(=O)O1,3.88% (inactive)
22,CC1CC(=O)c2c(cc3c(-c4c(O)cc(O)c5c(O)c6c(cc45)OC(C)CC6=O)c(O)cc(O)c3c2O)O1 (stereo not given),24.8% (inactive)
23,O=C(CSc1nnc(-c2ccco2)n1CC1CCCO1)NC1CCCC1 (stereo not given),20.3% (inactive)
24,CCOc1ccc2[nH]c3ncccc3c(=O)c2c1,3.05% (inactive)

row,SMILES,inhibition
1,CCOc1ccc(N=Nc2ccc(O)c3ncccc23)cc1,4% (inactive)
2,O=C(Nc1ccc([N+](=O)[O-])cc1Cl)c1cc(Cl)ccc1O,8.63% (inactive)
3,O=C(Nc1cccc(O)c1)c1ccc([N+](=O)[O-])cc1Cl,-2.66% (inactive)
4,Cc1cccc(NS(=O)(=O)c2csc(C(N)=O)c2)c1,14.1% (inactive)
5,Cc1cccc(OCCCC(=O)NNC(=O)c2ccc(F)cc2)c1,-5.91% (inactive)
6,COc1cc(N=Nc2ccc(C(=O)N(C)C)cc2)c(C)cc1N,11.5% (inactive)
7,COc1ccc(N=Nc2ccc(N)nc2N)cc1,20.4% (inactive)
8,Cn1c(Cn2c(=O)sc3ccccc32)nnc1SCC(=O)NCCc1ccccc1,1.01% (inactive)
9,CN(C)c1ccc(N=Nc2ccccc2C(=O)OCC(=O)N2CCCC2)cc1,22.2% (inactive)
10,CN(C)c1ccc(N=Nc2ccccc2C(=O)OCC(=O)N(C)C2CCCCC2)cc1,10.8% (inactive)
11,CC(=O)c1ccc(NC(=O)COC(=O)c2ccccc2N=Nc2ccc(N(C)C)cc2)cc1,17.2% (inactive)
12,CN(C)c1ccc(N=Nc2ccccc2C(=O)OCC(=O)NCC2CCCCC2)cc1,8.64% (inactive)
13,CN(C)c1ccc(N=Nc2ccccc2C(=O)OCC(=O)N2CCCCCC2)cc1,28.4% (inactive)
14,CN(C)c1ccc(N=Nc2ccccc2C(=O)OCC(=O)Nc2ccccc2C(F)(F)F)cc1,28.2% (inactive)
15,COC(=O)c1cc(C(=O)OCC(=O)NC2CCS(=O)(=O)C2)cc([N+](=O)[O-])c1 (stereo not given),6.69% (inactive)
16,O=C(CCC1CCCN(C(=O)c2ccoc2)C1)NCc1ccccc1F (stereo not given),-1.5% (inactive)
17,COc1ccccc1NC(=O)Nc1nc(CC(=O)Nc2ccc(F)cc2)cs1,-9.19% (inactive)
18,COc1ccccc1NC(=O)Nc1nc(CC(=O)Nc2ccc(OC)c(OC)c2)cs1,-0.35% (inactive)
19,O=C(Cn1nnc(-c2ccccc2F)n1)Nc1ccc2c(c1)OCCO2,-0.7% (inactive)
20,C[C@H](NC(=O)c1nc[nH]c1C(=O)N1CCc2ccccc2C1)c1ccccc1,-11.5% (inactive)
21,O=C(N/N=C/c1cccc2cccnc12)c1ccccc1O,0.6% (inactive)
22,CCOc1ccc(C(=O)Nc2cccc3cccnc23)cc1,-4.15% (inactive)
23,CCOc1ccccc1C=NNC(=O)c1cccc2ccccc12,-22.3% (inactive)
24,COc1ccc(C(=O)N/N=C/c2cccnc2)cc1,-5.94% (inactive)

row,SMILES,inhibition
1,COc1ccc(C(=O)N/N=C/c2ccc3cccc(O)c3n2)cc1,-2.2% (inactive)
2,O=C(COc1ccc(Cl)cc1)N/N=C/c1cccc2cccnc12,2.4% (inactive)
3,CCN(CC)CCNC(=O)/C(=C/c1cn(C)c2ccccc12)NC(=O)c1ccc(OC)c(OC)c1,-22.9% (inactive)
4,COC(=O)Cc1[nH]nc2c1C(c1cccc(OC)c1OC)C(C#N)=C(N)O2 (stereo not given),-3.61% (inactive)
5,CN(c1ccccc1)S(=O)(=O)CS(=O)(=O)N(C)c1ccccc1,-0.79% (inactive)
6,COc1ccccc1CNC(=O)CCCn1nc(C)n2ccnc2c1=O,-0.77% (inactive)
7,CCCOc1ccc(N2CC(C(=O)Nc3ccc(N4CCOCC4)cc3)CC2=O)cc1 (stereo not given),-0.783% (inactive)
8,CCCC(C)C(=O)Nc1cccc(NC(C)=O)c1 (stereo not given),-2.06% (inactive)
9,COc1ccccc1CNC(=O)COC(=O)c1cccc(-n2cnnn2)c1,-6.66% (inactive)
10,Cc1ccc(NC(=O)C2CCCN2C(=O)OCc2ccccc2)c(O)c1 (stereo not given),0.49% (inactive)
11,COc1cc(/C=C2\SC(N)=NC2=O)cc(Cl)c1O,4.85% (inactive)
12,COc1cc(/C=C2\SC(c3ccc(C)cc3)=NC2=O)cc(OC)c1O,17.9% (inactive)
13,O=C(CCN1C(=O)c2ccccc2C1=O)NCc1ccccc1,5.94% (inactive)
14,CCN(CC)c1ccccc1,-3.57% (inactive)
15,CCN(CC)c1ccc(/C=C2\C(=O)c3ccc(C(=O)O)cc3C2=O)cc1,20.7% (inactive)
16,CCN(CC)c1ccc(SS(=O)(=O)O)cc1,-7.03% (inactive) and 0.65% (inactive)
17,CCN(CC)c1ccc(NC(=O)Nc2ccc(C(C)=O)cc2)cc1,7.64% (inactive)
18,CCN(CC)c1ccc(C(=S)NCc2ccccc2)cc1,-0.32% (inactive)
19,CCN(CC)c1ccc(C(=O)O)cc1,15.6% (inactive)
20,COC(=O)C1=C(C)N(CCCC(=O)O)C(=O)NC1c1ccccc1OS(=O)(=O)c1ccc([N+](=O)[O-])cc1 (stereo not given),13.1% (inactive)
21,Cc1cc(C)cc(NC(=O)COC(=O)CCc2ccc(S(=O)(=O)N3CCOCC3)cc2)c1,3.45% (inactive)
22,Cc1cccc2cc(C#N)c(SCC(=O)Nc3ccccc3N3CCOCC3)nc12,-15.7% (inactive)
23,Cc1ccc([N+](=O)[O-])cc1S(=O)(=O)Nc1ccc(-c2ccc(N3CCOCC3)nn2)cc1,-3.07% (inactive)
